Source: PubChem
Rows were chosen to be rich in hits. Some 32% of all compounds tested hit in one or more screens of this group.
PostGolgi ctrl = yeast control strain growth, post-Golgi counter-screen; efflux-deficient yeast background strain, growth absorbance A615, 16 h; inhibition, % at 10 µM; actives 5% (n = 98,000); AID 738
CYP2C9 inh = blocks human cytochrome P450 2C9 | CYP2C9 Supersomes, luciferin-H conversion, luminescence | inhibition, % at 5 µM | actives 20% (n = 96,000) | AID 777;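 active = blocking of liver enzyme CYP2C9 beyond about 50% at 5 µM, limit read from the data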
Target sequence (P11712 whole entry, looked up): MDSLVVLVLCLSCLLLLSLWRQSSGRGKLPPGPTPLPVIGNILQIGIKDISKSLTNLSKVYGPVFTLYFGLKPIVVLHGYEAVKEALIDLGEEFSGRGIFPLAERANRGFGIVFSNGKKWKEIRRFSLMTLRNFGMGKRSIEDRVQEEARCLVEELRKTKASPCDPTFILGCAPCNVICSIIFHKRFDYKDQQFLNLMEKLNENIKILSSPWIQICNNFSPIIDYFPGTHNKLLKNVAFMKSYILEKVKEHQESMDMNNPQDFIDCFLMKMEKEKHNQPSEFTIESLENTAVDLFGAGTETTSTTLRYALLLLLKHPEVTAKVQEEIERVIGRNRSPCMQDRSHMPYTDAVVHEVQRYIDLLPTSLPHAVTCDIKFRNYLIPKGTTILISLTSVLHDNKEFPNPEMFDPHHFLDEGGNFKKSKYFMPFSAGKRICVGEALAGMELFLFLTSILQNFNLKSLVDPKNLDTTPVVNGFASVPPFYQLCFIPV
CYP2C19 inh = blocks human cytochrome P450 2C19. P33261. CYP2C19 Supersomes, luciferin-H EGE luminescence, 30 min. inhibition, % at 5 µM. actives 21% (n = 96,000);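 active = CYP2C19 inhibition above a set limit at 5 µM in the primary screen, cut at about 50% in these data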
CYP2C9 activ = increases human cytochrome P450 2C9 activity. recombinant CYP2C9, luciferin-H conversion, luminescence; stronger effect = higher value; factor 1 = untreated enzyme, 0 = blocked. activation factor at 5 µM. actives 1.4% (n = 96,000). AID 1024;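 active = activation factor of 2 or more for CYP2C9 at a 5 µM dose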
PostGolgi yeast = growth inhibition of a yeast mutant, post-Golgi transport screen; post-Golgi transport phenotypic cell assay; inhibition, % at 10 µM; actives 0.9% (n = 98,000); AID 739;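 note: yeast cells grown in 1536-well plates; yeast grown about 18 h at 30C before absorbance read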
CYP2C19 act = increases human CYP2C19 enzyme activity. 96,000 tested, under 10 active. P33261. recombinant CYP2C19, luciferin-H EGE luminescence; stronger effect = higher value; 0 = fully inhibited enzyme, 1 = untreated enzyme. activation factor at 5 µM;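 active = activation factor of at least 2 at 5 µM in the primary screen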
Large screens that a line does not name were inactive. Cut-off read from the data, not from the text of the source, unless noted: active = inhibition above about 30%; inactive = the rest.

Cc1onc(-c2ccccc2)c1C(=O)NCC1COc2ccccc2O1 (stereo unspecified)	CYP2C19 inh 79
Cc1nc2c(C(=O)N3CCN(C)CC3)cnn2c(C)c1Cc1ccc(Cl)cc1	CYP2C19 inh 82
CCn1c(=O)cc(OCC(=O)NCc2cccnc2)c2ccccc21	none
Cc1ccc(NC(=O)CCC(=O)NNC(=O)c2cccc([N+](=O)[O-])c2)cc1C	none
O=C(NS(=O)(=O)c1ccc2c(c1)OCCO2)c1ccccc1	CYP2C9 inh 58
Nc1ccc2nn(-c3cccc4ccccc34)nc2c1	CYP2C9 inh 51
CC(C)n1c(SCCCc2ccccc2)nc2c1c(=O)[nH]c(=O)n2C	none
COc1ccc(-c2noc(C3CCCN(S(=O)(=O)c4ccc(C)c(Cl)c4)C3)n2)cc1OC (stereo unspecified)	CYP2C9 inh 56.6, CYP2C19 inh 67.6
CCN(CC)CC(O)COc1ccc2c(c1)OCO2 (stereo unspecified)	none
Cc1nc2nc(CSc3ccc(Cl)cc3)cc(=O)n2[nH]1	CYP2C9 inh 55.0
Cc1ccc(S(=O)(=O)C(C#N)c2nc3ccccc3nc2N2CCC(C)CC2)cc1 (stereo unspecified)	none
N#CCSC1=Nc2ccccc2C2=NC(CCC(=O)N3CCN(c4ccccc4)CC3)C(=O)N12 (stereo unspecified)	CYP2C9 inh 73
CC(C)Cn1c(SC(C)C(=O)Nc2ccc3c(c2)OCCO3)nc2ccccc2c1=O (stereo unspecified)	CYP2C9 inh 93, CYP2C19 inh 83
COc1ccc(OC)c(NC(=O)C(CCS(C)(=O)=O)NC(C)=O)c1 (stereo unspecified)	none (no result: PostGolgi ctrl, PostGolgi yeast)
O=C(CS(=O)(=O)Cc1ccccc1)N1CCc2ccccc2C1	none
Cc1ccc(-c2nnc(N3CCN(C(=O)c4ccco4)CC3)c3ccccc23)cc1	CYP2C9 inh 76, CYP2C19 inh 68
Cc1nc2ccc(S(=O)(=O)NCC(=O)N3CCc4ccccc4C3)cc2s1	CYP2C19 inh 66
CCOC(=O)/C(C#N)=C/c1ccc(OCC(=O)Nc2cc(C)ccc2C)c(OC)c1	none
COc1ccc(-c2noc(CSc3nc(N)c(-c4ccccc4)c(=O)[nH]3)n2)cc1	CYP2C9 inh 69.6, CYP2C19 inh 76.2
COc1ccccc1N1CCN(C/C(O)=C(\C#N)c2nc(-c3ccccc3)cs2)CC1	none
CCCCc1cc(O)c(CCCC)c(O)c1	PostGolgi ctrl 42, CYP2C9 inh 97, CYP2C19 inh 90
CCc1ccccc1-n1c(SCC(=O)NC)nnc1-c1cccnc1	none
CCOC(=O)C1CCCN(C(=O)C2CCN(S(=O)(=O)c3cnc[nH]3)CC2)C1 (stereo unspecified)	CYP2C9 inh 87
COc1ccc(NC(=O)O/N=C2/CCCc3ccc(OC)cc32)cc1	CYP2C9 inh 62
CCCn1nc(C(=O)Nc2cccc(C(=O)OC)c2)c2ccccc2c1=O	CYP2C9 inh 79, CYP2C19 inh 63
CC(C)OC(=O)/C(=C\c1ccc2c(c1)c1ccccc1n2C)NC(=O)c1ccccc1	CYP2C9 inh 75.7
COCCn1c(SCC(=O)Nc2sc(C)c(C)c2C#N)nnc1-c1ccc(OC)cc1	CYP2C9 inh 54.3
CC(C)c1cc(=O)oc2c3c4c(cc12)CCCN4CCC3	CYP2C19 inh 87
COc1ccc(C2CCN(Cc3cccnc3)CC2O)cc1 (stereo unspecified)	none
FC(F)(F)c1cc(-c2ccco2)nc(N2CCN(c3ccccc3)CC2)n1	none
CCc1ccc(CNc2ccc(N3CCN(C(C)=O)CC3)cc2)cc1	CYP2C19 inh 56
O=C(NC(Cc1ccc(F)cc1)C(=O)O)c1ccccc1 (stereo unspecified)	none
COc1ccc(Nc2ncnc3sc(-c4ccccc4)cc23)cc1	none
CCCn1c(SCC(=O)O)nc2ccccc21	none
Fc1ccc(-c2nc3n(n2)Cc2ccccc2-3)cc1	none
Cc1cc(OCC(=O)Nc2ccc(OCc3ccccc3)cc2)nc(C(C)C)n1	none
CCOC(=O)Nc1c(C(=O)OC)[nH]c2cccc(OC)c12	none
O=C(Cn1nc(-c2ccccc2)c2ccccc2c1=O)Nc1cccnc1	CYP2C9 inh 72
N#C/C(=C(/O)CN1C(=O)c2ccccc2C1=O)c1nc2ccccc2[nH]1	CYP2C9 inh 51
CC(=O)c1ccc(NCC(=O)N2CCN(c3ccccc3)CC2)cc1	CYP2C19 inh 58
CCN(CC)C(=O)C1CCCN(C(=O)Nc2ccccc2)C1 (stereo unspecified)	none
Cc1cc(Cl)cc(C)c1OCC(=O)O	none
CC(=O)NC1=NN(C(C)=O)C2(S1)C(=O)N(C(C)C)c1ccc(C)cc12 (stereo unspecified)	none
O=C(CSCc1cnn(-c2ccccc2)c1-n1cccc1)N1CCN(Cc2ccccc2)CC1	CYP2C9 inh 96.5, CYP2C19 inh 89.0
O=C1NC(=O)c2cc(NC(=O)C3CCCO3)ccc21 (stereo unspecified)	CYP2C9 inh 86
Cc1cc(C)c(C#N)c(SCc2nc3ccccc3[nH]2)n1	CYP2C9 inh 57.9, CYP2C19 inh 56.1
C=CCNC(=O)c1onc(CSc2ccccc2F)c1C(=O)O	none
CC(=O)n1nc(-c2cccc(C)c2)nc1SCC(=O)Nc1ccccc1	CYP2C9 inh 60.6, CYP2C19 inh 55.2
Cc1cc(C)cc(-n2c3nc4ccccc4nc3c3c(=O)n(Cc4ccco4)cnc32)c1	none
Cc1cc(-c2c(C)[nH]n(-c3ccccc3)c2=O)n(-c2ccccc2)n1	CYP2C9 inh 81
COc1cc(Cc2nc3ccc(S(=O)(=O)N4CCOCC4)cc3[nH]2)cc(OC)c1OC	none
CCCNS(=O)(=O)c1ccc(CCC(=O)N2CCN(c3ccc(OC)cc3)CC2)cc1	PostGolgi ctrl 52.5, CYP2C9 inh 87.2, CYP2C19 inh 80.5
COc1ccccc1C(=O)N1CCN(c2nc3cc(C)c(C)cc3cc2C#N)CC1	none (no result: CYP2C9 inh, CYP2C19 inh, CYP2C9 activ, CYP2C19 act)
OC(COCc1cccs1)CN1CCN(c2ccccn2)CC1 (stereo unspecified)	none
CC(=O)Nc1ccccc1N(C)S(=O)(=O)c1ccc(C)cc1	none
CCC(=O)n1nc(-c2ccccc2)nc1SCC(=O)Nc1ccc(C)cc1	none
Cc1ccccc1N1CCN(Cc2c(C#N)c3ccccc3n2C)CC1	CYP2C19 inh 67
CSc1nncc(-c2ccc(F)cc2)n1	none
Cn1c(=O)n(C)c2cc(NC(=O)CSc3nnc(-c4ccccc4O)n3-c3ccccc3)ccc21	none
O=C(NCC1CCCO1)c1cccc(N2C(=O)C3C4C=CC(C4)C3C2=O)c1 (stereo unspecified)	none
O=C(c1ccc2c(c1)OCO2)N(c1ccc(Cl)cc1)C1C=CS(=O)(=O)C1 (stereo unspecified)	CYP2C19 inh 70
Cc1cc(N)n(-c2ccccc2)n1	none
Cc1ccc(NC(=O)CCn2cnc3ccccc3c2=O)cc1Cl	none (no result: CYP2C9 inh, CYP2C19 inh, CYP2C9 activ, CYP2C19 act)
COc1ccc(CCC(=O)Nc2cc(Cl)ccc2OC)cc1	CYP2C19 inh 100.3
N/C(=N\c1nc2ccccc2o1)NC(=O)c1ccccc1F	none
CCS(=O)(=O)Nc1ccc(NC(C)=O)cc1	none
CCCOc1ccccc1C1NC(=O)NC(C)=C1C(=O)OCCOC (stereo unspecified)	CYP2C19 inh 54
CCOC(=O)CN1C(=O)C(O)(CC(=O)c2ccco2)c2ccccc21 (stereo unspecified)	none
CCC(C)(C)n1nnnc1C(c1cccnc1)N1CCN(c2cccc(C(F)(F)F)c2)CC1 (stereo unspecified)	PostGolgi ctrl 96.0, CYP2C9 inh 57.9, CYP2C19 inh 80.5, PostGolgi yeast 85.8
CS(=O)(=O)N(CC(=O)N1CCCC1)c1cc(Cl)c(Cl)cc1Cl	CYP2C19 inh 90
O=C(Nc1ccc(N2CCOCC2)nc1)c1ccc(F)cc1	none
